# Experimental data as given in PubChem BioAssay AID624310 (Broad Institute, 2012).
# Calls of active or inactive are those of the source.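 Rule for the calls: active = compound lowering absorbance whose fitted half-maximal concentration is at most twice its top valid dose; inconclusive = flat fit with 30 to 70% inhibition, or poor fit; inactive = the rest, including wrong-direction or flat responses.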
# Target: Protein disulfide-isomerase (Homo sapiens) (UniProt P07237)
# Assay: PDI inhibitors, insulin aggregation turbidity, confirmation, biochemical, absorbance, dry powder samples (AID 624310)
# Chain of Protein disulfide-isomerase (Homo sapiens) (P07237 whole entry, looked up): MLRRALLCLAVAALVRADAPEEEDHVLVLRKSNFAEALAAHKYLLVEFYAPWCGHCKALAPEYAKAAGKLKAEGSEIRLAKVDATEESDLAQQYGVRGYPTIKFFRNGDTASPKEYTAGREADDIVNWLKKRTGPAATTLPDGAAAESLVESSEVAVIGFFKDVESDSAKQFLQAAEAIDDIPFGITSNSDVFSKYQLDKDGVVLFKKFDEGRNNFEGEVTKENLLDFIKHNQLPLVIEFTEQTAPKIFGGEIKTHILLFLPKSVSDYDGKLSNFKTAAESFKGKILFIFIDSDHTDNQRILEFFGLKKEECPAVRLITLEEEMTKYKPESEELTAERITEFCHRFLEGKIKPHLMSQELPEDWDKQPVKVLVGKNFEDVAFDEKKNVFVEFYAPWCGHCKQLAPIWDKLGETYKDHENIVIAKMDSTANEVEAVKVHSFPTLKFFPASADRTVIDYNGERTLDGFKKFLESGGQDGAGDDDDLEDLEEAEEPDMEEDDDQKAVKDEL
compound,measurement,value
C[C@H]1CN([C@@H](C)CO)C(=O)c2cccc(NS(C)(=O)=O)c2O[C@H]1CN(C)Cc1ccc(Oc2ccccc2)cc1,outcome,inactive
